Compound activity deposited in PubChem BioAssay by several laboratories.
HSF1 inhib = HSF1 inhibition. actives 0.77% (n = 300,000). NIH3T3-HGL HSE-luciferase, MG132-induced, luminescence 8 h; hits give low values. activity change, negative = inhibition, % at 7.5 µM (by protocol). AID 2098;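 active means more than half of replicate wells show activity change below -50%, luminescence cut by over half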;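 further: luciferase reports HSF-1 transcriptional activity via heat shock element; 0% = median of DMSO wells and -100% = zero luminescence signal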
AI-2 QS mod = Vibrio harveyi AI-2 quorum sensing modulation | activity change, % at 7.5 µM | Vibrio harveyi JMH597 AI-2 luminescence/OD600 ratio, 9 h; hits give low values; strain lacks LuxN and CqsS sensors; 0 = neutral-control median | AID 2094 | actives 0.4% (n = 300,000); in the data active means activity change below about -75%, passing the limit was not always enough;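 further: luminescence divided by OD600 gain over 9 h not by final OD600 alone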
HSP90 inh = HSP90 refolding inhibition in rabbit reticulocyte lysate. luciferase refolding luminescence, 3 h. AID 1789. inhibition, % at 5.6 µM. actives 0.91% (n = 290,000);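 active means inhibition above the screen-wide mean plus 3 SD, computed separately per campaign, cut at about 16% in these data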;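 further: 0% = DMSO wells and 100% = 60 µM geldanamycin wells; inhibitors lower the luminescence because luciferase stays unfolded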
GAA850 FXN act = frataxin GAA850 promoter activation | activation, % at 6 µM | actives 0.56% (n = 360,000) | HEK293 lucGAA850 FXN promoter luciferase reporter, 24 h; percent of 10 µM SAHA response;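 active means activation above the average of all compounds screened plus 3 SD, cutoff fixed separately per campaign, cut at about 7.5% in these data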;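 further: 0% = DMSO wells and 100% = 10 µM SAHA wells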
PG9 binder = PG9 antibody binding by small molecule. TR-FRET gp120-PG9 antibody binding. inhibition, % at 6.7 µM. actives 0.43% (n = 360,000). AID 624416; in the data active means inhibition above about 8.5%
SMARCA2 activ = activators of SMARCA2 function; MG213 cells, MMTV-luciferase reporter, dexamethasone, overnight; activation, % at 9.1 µM; actives 1% (n = 370,000); AID 652017; in the data active means activation above about 7.8%;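 further: 0% = vehicle wells and 100% = reference activator wells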
SMARCA2 act conf = confirmation of SMARCA2 (BRM) function activators; activation, % at 9.1 µM; MG213 cells, MMTV-luciferase with dexamethasone, luminescence, overnight; MG213 cells expressing E1A, Rb sequestered; DMSO wells 0%, reference activator 100%; shares compounds with SMARCA2 activ; actives 30% (n = 3,500);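 active means activation above its plate's cutoff, the mean activation of tested wells plus 3 SD, cut at about 7.9% in these data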
VP16 Luc act = activates GAL4-VP16 luciferase, flagging SMARCA2 activator hits; HEK293 GAL4-VP16 pG5luc reporter, luciferase luminescence; scaled: DMSO wells 0%, SAHA wells 100%; activation, % at 9.1 µM; shares compounds with SMARCA2 activ; actives 41% (n = 3,500); AID 686939;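 active means activation above the solvent-only control well mean plus 3 SD, averaged across control plates, cut at about 5.2% in these data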
* hit, by the source's call; x = not tested or not shown; ! = not active in a repeat. An excerpt weighted towards active compounds, which were near 3.4% of everything screened.

SMILES	HSF1 inhib	AI-2 QS mod	HSP90 inh	GAA850 FXN act	PG9 binder	SMARCA2 activ	SMARCA2 act conf	VP16 Luc act
COc1cccc(-c2cccc3c4c([nH]c23)[C@@H]2C[C@H]3[C@@H](C(=O)N2CC4)[C@H](C)ON3C)c1	x	x	x	x	0	-4	x	x
CN1OC[C@@H]2CN(CC3CCCCC3)[C@H](c3ccc(-c4ccc(C#N)cc4)cc3)C[C@@H]21	x	x	x	x	2	-4	x	x
COc1ccc(OC)c(S(=O)(=O)N2CCCCC2C(=O)N2CCCN(C)CC2)c1 (configuration not stated)	x	x	x	x	x	3	x	x
CCOC(=O)CNC(=S)N1CCn2c(nc3ccccc32)C1	2	9	1	3	-2	9.8*	-2	0
Cc1cc(C)nc(S/C=C/C(=O)c2ccccc2F)n1	150	27	11	4	1	14*	-13	2
COc1ccc(CCNc2ncccc2C#N)cc1OC	10	73	-1	2	-1	10*	7	9.6*
CCCCN1C(=O)C(CC(=O)NCCCN(C)C)CC(C(=O)N(C(C)C)C(C)C)=C1C (configuration not stated)	x	x	x	x	0	13*	8	0
O=C1C(=Cc2ccco2)CCCC1=Cc1ccco1	x	x	x	12*	-1	8.1*	16*	7.2*
COC(=O)[C@]1(CNC(=O)NCCc2ccc(OC)c(OC)c2)CC(=O)N(C)[C@@H]1c1ccccc1	x	x	x	x	x	-1	x	x
Cc1cccc2nc(=S)n(C(=O)c3ccco3)n12	7	20	0	3	-1	8.6*	7	14*
COc1cccc2cc(-c3nc(-c4cccs4)cs3)c(=O)oc12	14	-12	-3	3	-1	8.6*	4	11*
O=C1NC[C@H](CCCCN2CCN(CC3CCCCC3)C(=O)C2=O)N(CCc2ccccc2)C1=O	x	x	x	x	-1	1	x	x
CC(NC(=O)CCC(=O)c1cccs1)c1ccccc1 (configuration not stated)	-1	10	x	-2	2	0	x	x
O=c1c(=NNc2ccccc2Cl)c(=O)c2ccccc12	x	x	26*	-1	-3	8.4*	0	5
COc1ccc(OC)c(CN(CC(F)(F)F)S(=O)(=O)c2ccccc2Br)c1	x	x	x	x	-1	-2	x	x
O=C([C@H]1O[C@@H](n2ccc(=O)[nH]c2=O)[C@H](O)[C@@H]1O)N1CCC(F)(F)CC1	x	x	x	x	-1	-7	x	x
COc1ccc(C(=O)NC(=S)NCC2CCCO2)cc1 (configuration not stated)	2	6	-1	1	-2	11*	2	4
O=C(CSc1ccccc1F)Nc1ccc2c(c1)OCO2	x	x	x	2	0	11*	6	5.7*
CCOC(=O)N/N=C/c1cn(CCCOc2ccccc2)c2ccccc12	13	18	-1	3	-1	-3	x	x
O=C(CN1C(=O)NC2(CCc3ccccc32)C1=O)NCC(=O)Nc1ccc(F)cc1 (configuration not stated)	x	x	x	1	-3	8.2*	-4	2
COc1cc(/C=N/NC(=S)Nc2cccc(S(=O)(=O)N(C)C)c2)ccc1O	2	13	-1	1	-3	9.8*	2	5.8*
CCOC(=O)C1=C(C(=O)OCC)C2N(Cc3ccc(C#N)cc3)c3ccccc3[C@@]23C[C@@H](C(=O)OC)N(S(=O)(=O)c2cccs2)C3=N1 (some centres not stated)	x	x	x	x	0	-3	x	x
N#Cc1ccc(C2CC(OCCF)=CC(=O)O2)cc1 (configuration not stated)	x	x	x	x	-1	0	x	x
Cc1[nH]c(=S)[nH]c(=O)c1Cc1ccccc1	3	0	6	-2	-2	16*	0	1
Cc1nccc2oc(=O)c(NC(=O)c3ccc(Cl)cc3)cc12	12	11	-2	1	-1	7	x	x
SMILES	HSF1 inhib	AI-2 QS mod	HSP90 inh	GAA850 FXN act	PG9 binder	SMARCA2 activ	SMARCA2 act conf	VP16 Luc act
CC(=O)N1c2ccc(S(=O)(=O)N3CCC(C(=O)NCc4ccc(C)cc4)CC3)cc2CC1C (configuration not stated)	15	-6	4	0	-2	11*	-2	1
CC(C)Cn1c(/C=C/c2ccccc2)nc2ccccc21	53	5	4	6	-2	3	x	x
CC(C)C[C@H](NC(=O)c1cccs1)C(=O)N1CCC[C@H]1C(=O)NCc1ccccc1	x	x	x	x	2	-2	x	x
O=C(CCn1c(=O)sc2ccccc21)Nc1nccs1	7	8	-3	6	0	8.3*	4	7.7*
O=C(NN=C1CCCCCCCCCCC1)c1ccccc1F	-55*	4	4	-1	-1	17*	-1	2
C#CCN1C(=O)[C@]2(NCCc3c2[nH]c2ccc(OC)cc32)c2ccccc21	x	x	x	x	x	0	x	x
Cc1ccc(-n2nc3c(c2NC(=O)c2cccs2)CS(=O)(=O)C3)cc1	-1	23	-4	3	1	14*	1	0
O=C(COC(=O)/C=C/c1ccc(Cl)cc1Cl)NCC1CCCO1 (configuration not stated)	x	x	x	2	-2	8.7*	2	0
Cc1c(C(=O)OCC(=O)c2ccc3c(c2)OCCO3)oc2ccccc12	6	6	3	2	-1	8.0*	4	2
COc1cc(/C=N/NC(=O)c2cccc(NC(=O)c3ccccc3)c2)ccc1O	9	20	-3	-2	-2	2	x	x
Cc1ccc2nc(-c3ccc(NC(=S)NC4CC(C)(C)NC(C)(C)C4)cc3)sc2c1	9	33	3	5	0	13*	-8	16*
O=C(COc1ccccc1Cl)NC(=S)Nc1ccccc1N1CCCC1	-10	24	-1	3	-4	11*	-3	0
Cc1ccc(/C=C2\Sc3ccccc3C2=O)s1	-2	24	-2	3	-1	2	x	x
CC(CN(C)C)CN1c2ccccc2CCc2ccccc21 (configuration not stated)	-1	4	x	-2	-1	8.2*	0	2
COCC1CCN(Cc2nc(COc3ccccc3)no2)C1 (configuration not stated)	-5	17	-1	-2	-1	8.3*	-3	1
Cc1ccc(-c2nc(C3CCCN(S(=O)(=O)c4ccccc4)C3)no2)cc1 (configuration not stated)	x	x	x	x	x	4	x	x
CCn1c(=O)n(CC(=O)N2CCC(C)CC2)c(=O)c2ccccc21	x	x	x	x	x	-3	x	x
Cc1nn(-c2ccccc2)c(Cl)c1/C=N/NC(N)=O	-11	15	-4	5	1	-2	x	x
